From the supplement of paper PMC10037445
Over roughly 2,900 compounds, “IRF Lucia reporter activity, fold change vs agonist alone” has its median near 0.9; the highest 2% begin near 2.8. What follows is part of a selection rich in the highest values, with near analogues and random picks from the rest.

Key:
[1] = system: RAW-Dual; assay: IRF Lucia reporter activity, fold change vs agonist alone; higher = enhanced IRF activity; conditions: library stock concentration (final ~1000-fold dilution): 10 mM, agonist: MPLA (TLR4) […]
Procedure, shortened: (§1)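 RAW-Dual macrophages were seeded in DMEM at 50,000 cells/well in 384-well plates, given 50 nL of library stock by pin tool, and given a PRR agonist 1 h later. Plates were held at 37 °C, 5% CO2 for 20 hours, after which supernatant was read for IRF by QuantiLuc luminescence and for NF-κB by QuantiBlue absorbance at 620 nm. Reporter activity is expressed as fold change over wells that received agonist alone. A well was called cytotoxic when IncuCyte confluency fell below 70% of agonist controls in both mask sets.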

[2] = system: RAW-Dual; assay: IRF Lucia reporter activity, fold change vs agonist alone; cytotoxicity flag (confluency mask): not cytotoxic; higher = enhanced IRF activity
Procedure, shortened: as §1

[3] = system: RAW-Dual; assay: IRF Lucia reporter activity, fold change vs agonist alone; cytotoxicity flag (confluency mask): cytotoxic (confluency <70% of control); higher = enhanced IRF activity
Procedure, shortened: as §1

[4] = cytotoxicity flag (confluency mask): not cytotoxic
[5] = agonist: 3'3'-cGAMP (STING) 10 ug/mL
[6] = cytotoxicity flag (confluency mask): cytotoxic (confluency <70% of control)

CCOC(=O)c1ccc(N)cc1.Cl
IRF Lucia reporter activity [1, 4]: 1.01

CCOC(=O)c1ccc(N)cc1.Cl (library stock concentration (final ~1000-fold dilution): 10 mM)
IRF Lucia reporter activity [2, 5]: 0.942
IRF Lucia reporter activity ([2]; agonist: LPS (TLR4) 0.1 ug/mL): 1.15

CCOC(=O)c1ccc(NC2CCCCC2)c(N)c1
IRF Lucia reporter activity [1, 4]: 1.83

CCOC(=O)c1ccc(NC2CCCCC2)c(N)c1 (library stock concentration (final ~1000-fold dilution): 10 mM)
IRF Lucia reporter activity [2, 5]: 1.04
IRF Lucia reporter activity ([2]; agonist: LPS (TLR4) 0.1 ug/mL): 4.71

CCn1cc(C(=O)O)c(=O)c2c(N)c(F)c(NC3CCCCC3)cc21 (library stock concentration (final ~1000-fold dilution): 10 mM)
IRF Lucia reporter activity [2, 5]: 0.545
IRF Lucia reporter activity ([2]; agonist: LPS (TLR4) 0.1 ug/mL): 0.223

NC(=O)C1CCC2CN1C(=O)N2OS(=O)(=O)O (stereo not drawn)
IRF Lucia reporter activity [1, 4]: 1.13

NC(=O)C1CCC2CN1C(=O)N2OS(=O)(=O)O (stereo not drawn) (library stock concentration (final ~1000-fold dilution): 10 mM)
IRF Lucia reporter activity [2, 5]: 1.1
IRF Lucia reporter activity ([2]; agonist: LPS (TLR4) 0.1 ug/mL): 1.21

Oc1cc(CNC(=S)/C=C/c2cc(O)c(O)c(Br)c2)cc(O)c1O (library stock concentration (final ~1000-fold dilution): 10 mM)
IRF Lucia reporter activity [2, 5]: 0.312
IRF Lucia reporter activity ([2]; agonist: LPS (TLR4) 0.1 ug/mL): 4.35

O=C1CCC(N2Cc3c(OCc4ccc(CN5CCOCC5)cc4)cccc3C2=O)C(=O)N1 (stereo not drawn) (library stock concentration (final ~1000-fold dilution): 10 mM)
IRF Lucia reporter activity [2, 5]: 1.05
IRF Lucia reporter activity ([2]; agonist: LPS (TLR4) 0.1 ug/mL): 1.02

COc1cc(O)c(C(=O)Nc2nc(C(=O)NCCN(C(C)C)C(C)C)cs2)cc1OC.Cl.O.O.O
IRF Lucia reporter activity [1, 4]: 1.03

COc1cc(O)c(C(=O)Nc2nc(C(=O)NCCN(C(C)C)C(C)C)cs2)cc1OC.Cl.O.O.O (library stock concentration (final ~1000-fold dilution): 10 mM)
IRF Lucia reporter activity [2, 5]: 0.967
IRF Lucia reporter activity ([2]; agonist: LPS (TLR4) 0.1 ug/mL): 0.665

COc1ncc(-c2ccc3nccc(-c4ccnnc4)c3c2)cc1NS(=O)(=O)c1ccc(F)cc1F (library stock concentration (final ~1000-fold dilution): 10 mM)
IRF Lucia reporter activity [2, 5]: 1.09
IRF Lucia reporter activity ([2]; agonist: LPS (TLR4) 0.1 ug/mL): 3.52

CCCS(=O)(=O)Nc1ccc(F)c(C(=O)c2c[nH]c3ncc(-c4ccc(Cl)cc4)cc23)c1F (library stock concentration (final ~1000-fold dilution): 10 mM)
IRF Lucia reporter activity [2, 5]: 0.195
IRF Lucia reporter activity ([2]; agonist: LPS (TLR4) 0.1 ug/mL): 0.356

COc1cc2nccc(Oc3ccc(NC(=O)Nc4ccc(F)cc4F)c(F)c3)c2cc1OC (library stock concentration (final ~1000-fold dilution): 10 mM)
IRF Lucia reporter activity [3, 5]: 1.02
IRF Lucia reporter activity ([3]; agonist: LPS (TLR4) 0.1 ug/mL): 0.826

COc1ncc(-c2ccc3nccc(-c4ccnnc4)c3c2)cc1NS(=O)(=O)c1ccc(F)cc1F
IRF Lucia reporter activity [1, 4]: 1.11

COc1cc2nccc(Oc3ccc(NC(=O)Nc4ccc(F)cc4F)c(F)c3)c2cc1OC
IRF Lucia reporter activity [1, 6]: 1.23

CCCS(=O)(=O)Nc1ccc(F)c(C(=O)c2c[nH]c3ncc(-c4ccc(Cl)cc4)cc23)c1F
IRF Lucia reporter activity [1, 4]: 0.473

Cc1nc(Nc2ncc(C(=O)Nc3c(C)cccc3Cl)s2)cc(N2CCN(CCO)CC2)n1.Cl (library stock concentration (final ~1000-fold dilution): 10 mM)
IRF Lucia reporter activity [2, 5]: 0.0778
IRF Lucia reporter activity ([2]; agonist: LPS (TLR4) 0.1 ug/mL): 1.07

Cc1nc(Nc2ncc(C(=O)Nc3c(C)cccc3Cl)s2)cc(N2CCN(CCO)CC2)n1.Cl
IRF Lucia reporter activity [1, 4]: 0.77

C=C1CCN(C(C)C(O)(Cn2cncn2)c2ccc(F)cc2F)CC1 (stereo not drawn)
IRF Lucia reporter activity [1, 6]: 2.14

C=C1CCN(C(C)C(O)(Cn2cncn2)c2ccc(F)cc2F)CC1 (stereo not drawn) (library stock concentration (final ~1000-fold dilution): 10 mM)
IRF Lucia reporter activity [3, 5]: 1.25
IRF Lucia reporter activity ([3]; agonist: LPS (TLR4) 0.1 ug/mL): 2.38

CC(C)(C)NC(=O)c1cncn1C1CCN(c2ccc(-c3nnc(C(F)(F)F)o3)cn2)CC1 (library stock concentration (final ~1000-fold dilution): 10 mM)
IRF Lucia reporter activity [2, 5]: 1.33
IRF Lucia reporter activity ([2]; agonist: LPS (TLR4) 0.1 ug/mL): 3.77

CC(C)CC(NC(=O)CNC(=O)c1cc(Cl)ccc1Cl)B(O)O (stereo not drawn) (library stock concentration (final ~1000-fold dilution): 10 mM)
IRF Lucia reporter activity [2, 5]: 1
IRF Lucia reporter activity ([2]; agonist: LPS (TLR4) 0.1 ug/mL): 1.16

CC(C)CC(NC(=O)CNC(=O)c1cc(Cl)ccc1Cl)B(O)O (stereo not drawn)
IRF Lucia reporter activity [1, 4]: 1.08

COc1ccc2c(OC3CC4C(=O)NC5(C(=O)NS(=O)(=O)C6CC6)CC5/C=C\CCCCN(C)C(=O)C4C3)cc(-c3nc(C(C)C)cs3)nc2c1C (stereo not drawn)
IRF Lucia reporter activity [1, 4]: 1.05

COc1ccc2c(OC3CC4C(=O)NC5(C(=O)NS(=O)(=O)C6CC6)CC5/C=C\CCCCN(C)C(=O)C4C3)cc(-c3nc(C(C)C)cs3)nc2c1C (stereo not drawn) (library stock concentration (final ~1000-fold dilution): 10 mM)
IRF Lucia reporter activity [2, 5]: 1.04
IRF Lucia reporter activity ([2]; agonist: LPS (TLR4) 0.1 ug/mL): 1.18

Cc1ccc(/C(=C\CN2CCCC2)c2ccccn2)cc1.Cl.O
IRF Lucia reporter activity [1, 4]: 1.09

Cc1ccc(/C(=C\CN2CCCC2)c2ccccn2)cc1.Cl.O (library stock concentration (final ~1000-fold dilution): 10 mM)
IRF Lucia reporter activity [2, 5]: 0.877
IRF Lucia reporter activity ([2]; agonist: LPS (TLR4) 0.1 ug/mL): 0.728

CC(C)(O)c1cc(Nc2cc(Oc3cn(C4CC4)nc3C3CCOCC3)ccn2)ccn1 (library stock concentration (final ~1000-fold dilution): 10 mM)
IRF Lucia reporter activity [2, 5]: 1.14
IRF Lucia reporter activity ([2]; agonist: LPS (TLR4) 0.1 ug/mL): 1.53

NC1CCCN(c2c(/C=C3\SC(=O)NC3=O)cccc2-c2ccccc2)C1 (stereo not drawn)
IRF Lucia reporter activity [1, 4]: 1.1

NC1CCCN(c2c(/C=C3\SC(=O)NC3=O)cccc2-c2ccccc2)C1 (stereo not drawn) (library stock concentration (final ~1000-fold dilution): 10 mM)
IRF Lucia reporter activity [2, 5]: 0.968
IRF Lucia reporter activity ([2]; agonist: LPS (TLR4) 0.1 ug/mL): 1.16

CS(=O)(=O)CCNCc1ccc(-c2ccc3ncnc(Nc4ccc(OCc5cccc(F)c5)c(Cl)c4)c3c2)o1.Cc1ccc(S(=O)(=O)O)cc1.Cc1ccc(S(=O)(=O)O)cc1 (library stock concentration (final ~1000-fold dilution): 10 mM)
IRF Lucia reporter activity [2, 5]: 0.264
IRF Lucia reporter activity ([2]; agonist: LPS (TLR4) 0.1 ug/mL): 3.36

CS(=O)(=O)CCNCc1ccc(-c2ccc3ncnc(Nc4ccc(OCc5cccc(F)c5)c(Cl)c4)c3c2)o1.Cc1ccc(S(=O)(=O)O)cc1.Cc1ccc(S(=O)(=O)O)cc1.O
IRF Lucia reporter activity [1, 4]: 1.8

CS(=O)(=O)CCNCc1ccc(-c2ccc3ncnc(Nc4ccc(OCc5cccc(F)c5)c(Cl)c4)c3c2)o1 (library stock concentration (final ~1000-fold dilution): 10 mM)
IRF Lucia reporter activity [2, 5]: 0.277
IRF Lucia reporter activity ([2]; agonist: LPS (TLR4) 0.1 ug/mL): 1.43

CS(=O)(=O)CCNCc1ccc(-c2ccc3ncnc(Nc4ccc(OCc5cccc(F)c5)c(Cl)c4)c3c2)o1.Cc1ccc(S(=O)(=O)O)cc1.Cc1ccc(S(=O)(=O)O)cc1.O (library stock concentration (final ~1000-fold dilution): 10 mM)
IRF Lucia reporter activity [2, 5]: 0.259
IRF Lucia reporter activity ([2]; agonist: LPS (TLR4) 0.1 ug/mL): 2.46

CS(=O)(=O)CCNCc1ccc(-c2ccc3ncnc(Nc4ccc(OCc5cccc(F)c5)c(Cl)c4)c3c2)o1.Cc1ccc(S(=O)(=O)O)cc1.Cc1ccc(S(=O)(=O)O)cc1
IRF Lucia reporter activity [1, 4]: 1.28

CS(=O)(=O)CCNCc1ccc(-c2ccc3ncnc(Nc4ccc(OCc5cccc(F)c5)c(Cl)c4)c3c2)o1
IRF Lucia reporter activity [1, 4]: 1.6
